Assay outcomes (PubChem BioAssay)
Shown are actives, neighbours in structure and some others; about 11% of the full set was active somewhere.
AMA1 RON2 block – disrupts binding of P. falciparum AMA1 to RON2 | AID 720542 | AlphaScreen AMA1-biotinylated RON2 peptide binding | Potency, µM (doses to about 58.2 µM), inactives show top-dose activity change, negative = inhibition, usual class: inhibitors | actives 0.2% (n = 360,000);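 further: 0% = vehicle wells and -100% = peptide control; nearly all actives have a fitted effect of over 45% in size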
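AMA1 (3D7) with his tag at 25 nM final met compounds first, then biotinylated RON2 peptide at 25 nM; detection used donor plus acceptor beads, 10 µg/mL apiece, read by AlphaScreen after 30 min at room temperature.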
Pf growth 48h – P. falciparum growth inhibition at 48 hours (one generation) | actives 5.9% (n = 310,000) | Potency, µM (doses to about 28.7 µM), inactives show at the top dose activity change, negative = inhibition, usual class: inhibitors | P. falciparum luciferase growth in erythrocytes, 48 h; further: on the % scale 0 is the no-effect control and ±100 the full control effect
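Firefly luciferase activity from engineered P. falciparum reports growth; inhibitors lower the luminescent signal. Cultures contained 2% hematocrit erythrocytes at 0.1% final parasitemia.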
Sm TGR inh – inhibitors of Schistosoma mansoni thioredoxin glutathione reductase. Q962Y6. purified TGR, DTNB reduction, TNB absorbance 405 nm. Potency, µM (series often up to 114 µM), without a hit: at the top dose activity change, negative = inhibition, most hits filed as inhibitors. actives 3% (n = 360,000). AID 485364; further: on the % scale 0 is the no-effect control and ±100 the full control effect; nearly all actives have a fitted effect of over 60% in size
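First, TGR (20 nM dispensed) and NADPH were mixed with compound. Second, a 15 min room-temperature incubation followed. Third, further NADPH and then DTNB were added to start the reaction. Finally, TNB absorbance was monitored kinetically.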
Pf growth 96h – inhibits malaria parasite growth, 96 h | Potency, µM (titrated, usually from 28.7 µM), without a hit: at the top dose activity change, negative = inhibition, most hits filed as inhibitors | P. falciparum luciferase reporter growth, 96 h | actives 6.9% (n = 320,000); further: on the % scale 0 is the no-effect control and ±100 the full control effect
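Two parasite generations (96 h, 37 C, 5% CO2) of compound exposure in infected erythrocytes (0.05% parasitemia, 2% hematocrit). Luciferase-reporter P. falciparum; decreased luminescence indicates inhibited growth, aimed at apicoplast-acting delayed death.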
NS1 inh – inhibitors of influenza NS1 protein function. Potency, µM (highest dose often 46.1 µM), for inactives: top-dose activity, positive = more growth. actives 0.4% (n = 270,000). AID 2326; calls by dose curve; further: actives are rising curves; nearly all actives have a fitted effect of over 50% in size
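Growth recovery, yeast-based: influenza A NS1 expressed in S. cerevisiae causes slow growth, and suppressors are detected by OD600. The parent strain without NS1 is used as positive control.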
An asterisk follows results filed as active; ? = inconclusive; nt = not tested or not shown; [ ] = remark or other dose. Unless noted, the call rests on the fitted dose curve; in most records, active means well fitted curve in the direction sought with a large enough effect; inconclusive means small, poorly fitted or top-dose-only effect, or another doubt; inactive means no such curve, though single readings can be large; an effect the other way counts as inactive or inconclusive. Potency means the concentration at half of the fitted maximal effect.

SMILES	AMA1 RON2 block	Pf growth 48h	Sm TGR inh	Pf growth 96h	NS1 inh
CCOC(=O)N1CCc2c(sc3ncn(Cc4ccc(F)cc4)c(=O)c23)C1	-10%	10µM*	2%	5.9µM*	-2%
O=C(COC(=O)c1ccc([N+](=O)[O-])o1)NCc1ccc(F)cc1	3%	nt	nt	nt	nt
CCC(=O)N1CCc2cc(CNC(=O)c3ccccc3C)ccc21	nt	nt	2%	nt	nt
CNC(=S)NCCCc1ccccc1	-12%	-2%	0%	5.2µM*	0%
Cc1cc(CNC(=O)C2CCC(=O)N(CCc3cccc(F)c3)C2)on1 (stereo unspecified)	10%	-2%	20%	13µM*	-8%
COC(=O)c1c(NC(=O)CCc2ccc(C)o2)sc(C)c1C	15%	-9%	40µM*	5%	nt
CCc1noc(C)c1C(=O)N(CC)CC(=O)Nc1cc(Cl)ccc1C	97%	-12%	-20%	-23%	nt
Clc1nc(CN2CCOCC2)nc2sc3c(c12)CCC3	-10%	6%	-34%	0%	nt
CC(C)Oc1ccc(C(=O)Nc2c(C(=O)Nc3cccc(F)c3)oc3ccccc23)cc1	nt	nt	-9%	nt	nt
CCc1ccccc1NCc1nnc2n1CCCCC2	nt	nt	4%	nt	nt
CCOC(=O)C1=C(CNCc2ccccc2Cl)NC(=O)NC1c1cccc([N+](=O)[O-])c1 (stereo unspecified)	26%	?	1%	0.93µM*	nt
O=C(/C=C/c1cccc(Cl)c1)c1ccc([N+](=O)[O-])o1	-29%	?	0.71µM*	?	nt
COc1cccc(/C=C2\CCC(C3CCCC3)C2=O)c1 (stereo unspecified)	6%	59%	40µM*	40%	-11%
COc1cccc(-n2nc(C(=O)NCC3CCCO3)c3ccccc3c2=O)c1 (stereo unspecified)	-2%	-16%	-4%	3.7µM*	-5%
COC(=O)c1c(NC(=O)CCC(=O)O)sc(Cc2ccccc2)c1C	-20%	12µM*	-2%	4%	-55%
CCc1ccc(-n2nc3cc(C)c(NC(=O)c4ccccc4C)cc3n2)cc1	nt	nt	-2%	nt	nt
COCCCn1[nH]c2c3c(ccc2c1=O)C(=O)c1ccccc1C3=O	-6%	12µM*	-18%	nt	-9%
COc1cccc(-c2nc(N3CCCC3)c3ccccc3n2)c1O	11%	0%	-4%	18%	-4%
Cc1ccc(C(=O)OCC(=O)Nc2cc(C(C)(C)C)nn2-c2ccccc2)c(O)c1	3%	?	-20%	6%	nt
COc1cc(NC(=O)c2ccc([N+](=O)[O-])o2)ccc1NC(=O)c1ccco1	-9%	-10%	9%	?	-15%
Cc1cc(C(F)(F)F)nc(SCCN2CCCCC2)c1C#N	-9%	0%	-2%	?	6%
CCCCN1C(=O)C(O)(c2c[nH]c3ccccc23)c2cc(Br)ccc21 (stereo unspecified)	nt	nt	1%	nt	nt
CC1(C)Cc2c(sc(NC(=O)c3ccco3)c2C#N)CO1	10%	223%	-1%	nt	-47%
Cc1ccc(CNS(=O)(=O)c2ccc(F)c(F)c2)n1C	-4%	-1%	20µM*	3%	10%
Cc1ccc(NC(=O)N2CCC3(CC2)Oc2ccccc2C(=O)N3Cc2ccc(F)cc2)cc1	nt	nt	-4%	nt	nt
COc1ccc(S(=O)(=O)N2CCCCC2)cc1NC(=O)c1c(F)cccc1Cl	1%	8.3µM*	-4%	2.9µM*	nt
CC(C)Cc1nnc(NC(=O)CCC(=O)NC2CCCC2)s1	-5%	?	-6%	?	2%
CCC(C)C(=O)Nc1nc(C)c(-c2csc(Nc3ccccc3OC)n2)s1 (stereo unspecified)	-5%	9.3µM*	-30%	12µM*	20%
